The results in this text go back to ChEMBL document CHEMBL1961873, “Compounds: GSK PKIS; Assays: Nanosyn kinase panel” (2012).

As usually defined, the inhibition is the relative decrease from the control value, in per cent.

SMILES strings stand for the structures. “And” between values parts separate entries of the source, which are not always exact repeats. Identical values can stand only once.

The target of assay [1] is Glycogen synthase kinase-3 beta (Homo sapiens) (UniProt P49841). To be noted: at 1 µM.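 Further: reported values are mean percent inhibition of GSK3B.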
Chain of Glycogen synthase kinase-3 beta (Homo sapiens) (P49841 whole entry, looked up): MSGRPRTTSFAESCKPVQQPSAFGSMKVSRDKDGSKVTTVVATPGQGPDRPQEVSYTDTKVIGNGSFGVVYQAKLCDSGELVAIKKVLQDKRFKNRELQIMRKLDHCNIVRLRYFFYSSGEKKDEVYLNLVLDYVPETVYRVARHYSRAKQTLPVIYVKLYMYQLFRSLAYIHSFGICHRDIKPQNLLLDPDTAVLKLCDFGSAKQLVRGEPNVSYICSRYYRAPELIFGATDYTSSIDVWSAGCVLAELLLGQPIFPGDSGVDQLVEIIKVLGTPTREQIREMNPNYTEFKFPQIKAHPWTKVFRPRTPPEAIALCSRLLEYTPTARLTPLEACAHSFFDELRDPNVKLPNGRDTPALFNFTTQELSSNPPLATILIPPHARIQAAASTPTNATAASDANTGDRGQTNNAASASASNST
Assay [2] deals with Homeodomain-interacting protein kinase 1 (Homo sapiens) (UniProt Q86Z02). To be noted: at 0.1 µM.
Chain of Homeodomain-interacting protein kinase 1 (Homo sapiens) (Q86Z02 whole entry, looked up): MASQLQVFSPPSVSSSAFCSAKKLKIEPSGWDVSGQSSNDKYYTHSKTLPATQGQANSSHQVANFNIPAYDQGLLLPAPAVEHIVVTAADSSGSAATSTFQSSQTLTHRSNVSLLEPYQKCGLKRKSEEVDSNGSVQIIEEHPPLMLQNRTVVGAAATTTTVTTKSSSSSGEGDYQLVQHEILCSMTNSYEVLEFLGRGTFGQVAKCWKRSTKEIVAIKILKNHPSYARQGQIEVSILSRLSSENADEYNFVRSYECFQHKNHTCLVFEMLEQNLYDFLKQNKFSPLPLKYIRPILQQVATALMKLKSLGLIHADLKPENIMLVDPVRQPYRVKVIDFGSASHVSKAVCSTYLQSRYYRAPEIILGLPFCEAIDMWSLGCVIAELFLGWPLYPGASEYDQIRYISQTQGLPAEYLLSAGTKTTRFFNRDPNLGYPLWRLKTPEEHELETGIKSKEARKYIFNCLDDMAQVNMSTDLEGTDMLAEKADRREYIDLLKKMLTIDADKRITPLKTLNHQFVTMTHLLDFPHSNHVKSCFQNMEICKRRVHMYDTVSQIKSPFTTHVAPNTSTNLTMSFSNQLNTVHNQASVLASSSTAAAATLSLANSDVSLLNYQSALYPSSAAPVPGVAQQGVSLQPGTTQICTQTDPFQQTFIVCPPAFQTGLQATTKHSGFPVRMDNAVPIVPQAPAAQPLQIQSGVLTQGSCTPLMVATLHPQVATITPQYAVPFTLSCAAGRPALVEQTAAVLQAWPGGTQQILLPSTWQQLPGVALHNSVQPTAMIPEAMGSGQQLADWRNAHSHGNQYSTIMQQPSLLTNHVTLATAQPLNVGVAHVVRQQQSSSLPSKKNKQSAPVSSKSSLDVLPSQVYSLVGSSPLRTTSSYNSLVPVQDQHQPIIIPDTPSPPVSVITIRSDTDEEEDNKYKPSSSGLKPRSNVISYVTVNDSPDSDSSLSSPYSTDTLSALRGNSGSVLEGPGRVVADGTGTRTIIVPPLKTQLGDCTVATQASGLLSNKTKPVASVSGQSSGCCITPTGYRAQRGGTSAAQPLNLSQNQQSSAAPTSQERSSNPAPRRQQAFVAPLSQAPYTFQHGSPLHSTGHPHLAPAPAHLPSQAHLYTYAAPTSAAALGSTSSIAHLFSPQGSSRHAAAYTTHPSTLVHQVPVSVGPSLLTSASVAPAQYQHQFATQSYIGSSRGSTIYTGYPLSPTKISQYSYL
Assay [3] shares this target. To be noted: at 1 µM.
In assay [4] the target is T1, Homeodomain-interacting protein kinase 4 (Homo sapiens) (UniProt Q8NE63).
T1 sequence (whole entry): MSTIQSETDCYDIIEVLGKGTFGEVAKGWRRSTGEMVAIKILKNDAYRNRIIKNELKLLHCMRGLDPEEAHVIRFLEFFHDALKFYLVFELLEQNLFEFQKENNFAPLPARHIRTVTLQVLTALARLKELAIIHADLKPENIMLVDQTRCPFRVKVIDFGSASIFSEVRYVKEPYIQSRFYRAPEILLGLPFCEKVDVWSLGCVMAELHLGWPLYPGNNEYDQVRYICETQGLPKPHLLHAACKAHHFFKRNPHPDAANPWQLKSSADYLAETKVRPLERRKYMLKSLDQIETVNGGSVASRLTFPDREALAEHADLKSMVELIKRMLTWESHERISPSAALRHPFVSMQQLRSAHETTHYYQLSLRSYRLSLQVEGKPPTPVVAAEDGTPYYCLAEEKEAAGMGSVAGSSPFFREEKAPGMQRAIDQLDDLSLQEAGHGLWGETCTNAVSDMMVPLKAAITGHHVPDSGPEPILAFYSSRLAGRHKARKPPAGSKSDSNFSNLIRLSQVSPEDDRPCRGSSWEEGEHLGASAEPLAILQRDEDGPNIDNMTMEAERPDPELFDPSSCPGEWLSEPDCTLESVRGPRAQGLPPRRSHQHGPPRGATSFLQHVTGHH
The note with it: at 0.1 µM.

The target in assay [5] is T1, Homeodomain-interacting protein kinase 4 (Homo sapiens). The note with it: at 1 µM.
For assay [6], the target named is Mitogen-activated protein kinase 9 (Homo sapiens) (UniProt P45984). To be noted: at 0.1 µM.
Chain of Mitogen-activated protein kinase 9 (Homo sapiens) (P45984 whole entry, looked up): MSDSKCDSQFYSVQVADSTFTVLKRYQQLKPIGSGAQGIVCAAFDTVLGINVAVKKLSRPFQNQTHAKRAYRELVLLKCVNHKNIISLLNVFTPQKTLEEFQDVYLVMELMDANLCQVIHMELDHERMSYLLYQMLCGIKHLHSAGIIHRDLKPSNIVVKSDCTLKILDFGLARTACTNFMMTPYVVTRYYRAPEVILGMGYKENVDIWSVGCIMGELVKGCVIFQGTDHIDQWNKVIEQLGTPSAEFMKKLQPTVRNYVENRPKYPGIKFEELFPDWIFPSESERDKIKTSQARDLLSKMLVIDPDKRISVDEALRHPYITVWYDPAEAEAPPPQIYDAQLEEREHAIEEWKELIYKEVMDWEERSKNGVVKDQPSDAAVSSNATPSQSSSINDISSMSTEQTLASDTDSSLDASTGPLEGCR
Assay [7] has the same target. The note with it: at 1 µM.
Assay [8] has as its target Mitogen-activated protein kinase 1 (Homo sapiens) (UniProt P28482). The note with it: at 0.1 µM.
Assay [9] has the same target. To be noted: at 1 µM.
In assay [10] the target is Mitogen-activated protein kinase 3 (Homo sapiens) (UniProt P27361). The note with it: at 0.1 µM.
Chain of Mitogen-activated protein kinase 3 (Homo sapiens) (P27361 whole entry): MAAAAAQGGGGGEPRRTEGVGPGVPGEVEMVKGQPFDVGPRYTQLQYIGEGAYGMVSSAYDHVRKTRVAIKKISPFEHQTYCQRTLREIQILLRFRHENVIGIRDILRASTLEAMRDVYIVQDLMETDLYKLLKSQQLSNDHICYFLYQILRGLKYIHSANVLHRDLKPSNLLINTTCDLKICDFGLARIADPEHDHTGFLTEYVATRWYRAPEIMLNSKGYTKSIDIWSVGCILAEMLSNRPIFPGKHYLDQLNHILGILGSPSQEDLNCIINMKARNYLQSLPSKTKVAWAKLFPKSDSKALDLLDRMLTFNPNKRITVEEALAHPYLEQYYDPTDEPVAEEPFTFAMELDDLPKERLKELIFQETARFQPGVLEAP
For assay [11] the target is unchanged. To be noted: at 1 µM.
Assay [12] concerns the target SRSF protein kinase 3 (Homo sapiens) (UniProt Q9UPE1). The note with it: at 0.1 µM.
Assay [13] shares this target. The note with it: at 1 µM.
Assay [14] concerns the target Mitogen-activated protein kinase 14 (Homo sapiens) (UniProt Q16539). The note with it: at 0.1 µM.
The target is the same in assay [15]. To be noted: at 1 µM.
Assay [16] deals with Mitogen-activated protein kinase 11 (Homo sapiens) (UniProt Q15759). To be noted: at 0.1 µM.
Chain of Mitogen-activated protein kinase 11 (Homo sapiens) (Q15759 whole entry): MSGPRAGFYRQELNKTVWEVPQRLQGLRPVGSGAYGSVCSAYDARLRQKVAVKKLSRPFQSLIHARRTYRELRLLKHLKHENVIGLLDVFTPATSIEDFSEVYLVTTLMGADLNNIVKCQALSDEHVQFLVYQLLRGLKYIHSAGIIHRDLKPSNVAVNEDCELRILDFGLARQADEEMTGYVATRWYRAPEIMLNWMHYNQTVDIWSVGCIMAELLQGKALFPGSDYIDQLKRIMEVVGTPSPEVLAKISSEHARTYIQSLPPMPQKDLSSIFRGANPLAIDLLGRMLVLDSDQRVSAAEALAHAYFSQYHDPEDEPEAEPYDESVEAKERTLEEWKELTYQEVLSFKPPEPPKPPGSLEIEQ
Assay [17] has the same target. To be noted: at 1 µM.
Assay [18] concerns the target T2, Mitogen-activated protein kinase 13 (Homo sapiens) (UniProt O15264).
T2 sequence (whole entry): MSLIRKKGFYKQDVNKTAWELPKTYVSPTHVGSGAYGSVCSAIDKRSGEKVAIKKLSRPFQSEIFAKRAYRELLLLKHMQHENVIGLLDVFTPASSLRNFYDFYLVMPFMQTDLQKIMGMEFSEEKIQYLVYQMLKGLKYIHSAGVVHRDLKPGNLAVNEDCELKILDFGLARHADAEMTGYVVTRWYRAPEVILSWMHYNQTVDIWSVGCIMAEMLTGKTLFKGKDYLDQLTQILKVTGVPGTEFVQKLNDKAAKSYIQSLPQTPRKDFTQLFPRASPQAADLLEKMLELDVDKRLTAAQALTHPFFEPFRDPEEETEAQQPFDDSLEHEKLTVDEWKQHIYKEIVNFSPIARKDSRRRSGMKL
To be noted: at 0.1 µM.

Assay [19] has as its target T2, Mitogen-activated protein kinase 13 (Homo sapiens). To be noted: at 1 µM.
The target of assay [20] is T3, Mitogen-activated protein kinase 12 (Homo sapiens) (UniProt P53778).
T3 sequence (whole entry): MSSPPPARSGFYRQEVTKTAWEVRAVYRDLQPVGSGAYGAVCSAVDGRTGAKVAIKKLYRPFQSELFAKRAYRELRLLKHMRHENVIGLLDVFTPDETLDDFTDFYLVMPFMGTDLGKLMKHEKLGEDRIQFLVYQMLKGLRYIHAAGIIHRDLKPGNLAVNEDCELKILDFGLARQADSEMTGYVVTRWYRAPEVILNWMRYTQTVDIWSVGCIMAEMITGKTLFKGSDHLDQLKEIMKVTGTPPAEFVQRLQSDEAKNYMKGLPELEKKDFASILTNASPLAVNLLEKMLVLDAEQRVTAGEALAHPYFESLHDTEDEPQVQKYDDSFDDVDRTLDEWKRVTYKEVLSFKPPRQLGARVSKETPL
To be noted: at 0.1 µM.

Chain of Mitogen-activated protein kinase 1 (Homo sapiens) (P28482 whole entry): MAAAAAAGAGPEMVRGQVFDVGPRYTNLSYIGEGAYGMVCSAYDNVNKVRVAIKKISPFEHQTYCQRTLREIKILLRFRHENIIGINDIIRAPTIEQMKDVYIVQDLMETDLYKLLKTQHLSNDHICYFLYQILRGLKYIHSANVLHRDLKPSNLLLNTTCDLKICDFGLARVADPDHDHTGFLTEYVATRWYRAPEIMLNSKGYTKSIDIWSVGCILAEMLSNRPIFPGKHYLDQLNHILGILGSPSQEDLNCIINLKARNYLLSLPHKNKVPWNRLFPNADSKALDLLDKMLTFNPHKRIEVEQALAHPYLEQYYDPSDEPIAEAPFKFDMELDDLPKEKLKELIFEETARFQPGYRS
Chain of Mitogen-activated protein kinase 14 (Homo sapiens) (Q16539 whole entry): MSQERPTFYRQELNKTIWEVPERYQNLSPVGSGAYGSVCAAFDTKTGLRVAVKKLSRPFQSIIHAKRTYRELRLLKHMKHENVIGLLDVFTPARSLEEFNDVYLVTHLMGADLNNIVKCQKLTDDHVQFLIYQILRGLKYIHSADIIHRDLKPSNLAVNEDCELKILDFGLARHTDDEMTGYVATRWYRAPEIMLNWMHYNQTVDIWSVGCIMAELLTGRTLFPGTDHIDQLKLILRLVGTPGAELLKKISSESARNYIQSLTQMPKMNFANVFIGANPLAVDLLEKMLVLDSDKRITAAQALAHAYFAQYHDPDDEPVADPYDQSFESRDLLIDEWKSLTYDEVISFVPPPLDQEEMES
Chain of SRSF protein kinase 3 (Homo sapiens) (Q9UPE1 whole entry): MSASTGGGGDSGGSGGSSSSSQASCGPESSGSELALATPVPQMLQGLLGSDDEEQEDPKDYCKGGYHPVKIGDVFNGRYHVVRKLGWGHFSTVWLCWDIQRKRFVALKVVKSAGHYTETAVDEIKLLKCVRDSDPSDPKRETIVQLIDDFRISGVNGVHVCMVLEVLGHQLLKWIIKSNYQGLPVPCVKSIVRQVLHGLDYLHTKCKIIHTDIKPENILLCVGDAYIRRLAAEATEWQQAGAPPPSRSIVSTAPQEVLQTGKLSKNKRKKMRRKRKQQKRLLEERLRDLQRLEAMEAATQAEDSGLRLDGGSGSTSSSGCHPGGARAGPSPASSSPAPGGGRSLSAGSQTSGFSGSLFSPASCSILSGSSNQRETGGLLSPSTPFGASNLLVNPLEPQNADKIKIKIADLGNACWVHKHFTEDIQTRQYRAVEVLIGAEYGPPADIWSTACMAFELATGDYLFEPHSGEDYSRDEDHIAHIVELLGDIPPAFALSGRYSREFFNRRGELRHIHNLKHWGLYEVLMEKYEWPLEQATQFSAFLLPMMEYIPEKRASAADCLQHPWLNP

On to `CCCNc1cccc(-n2ncc3c(N/N=C/c4ccncc4)ncnc32)c1`, for which the inhibition in [1] was 68.7%; in assay [2], 2.78%; in [3] it was 13.5%; in assay [4] it was 4.71%; in assay [5], 27.7%; in assay [6], -0.25%. Also, the inhibition in assay [7] is 6.14%; in assay [8], 1.61%; in [9] it was 1.54%; in [10], 1.28%; in assay [11] it was 3.62%; in [12] it was -0.81%. Also, the inhibition in assay [13] was 0.97%; in assay [14], 1.81%; in assay [15] it was 7.62%; in assay [16] it was 4.76%; in assay [17], 25.5%; in [18], 0.94%. For the same compound, the inhibition in [19] stood at 3.1%; in assay [20], 0.51%.

As to `CS(=O)(=O)CCNCc1ccc(-c2ccc3ncnc(Nc4ccc(OCc5ccccc5)cc4)c3c2)o1`, the inhibition was 3.37% in assay [1]; -0.23% in [2]; 3.06% in [3]; 0.8% in assay [4]; 4.91% in assay [5]; 2.23% in assay [6]. Besides, the inhibition in [7] is 2.48%; in assay [8], 4.02%; in assay [9], 3.85%; in [10], 2.1%; in assay [11] it was 1.62%; in assay [12], -0.49%. Besides, the inhibition in assay [13] is 0.73%; in [14], 4.73%; in assay [15], 7.34%; in assay [16], 2.9%; in assay [17], 4.87%; in assay [18], 2.17%. Besides, the inhibition in assay [19] was 1.45%; in [20] it was 2.39%.

For `Nc1nccc(-c2c(-c3ccc(F)cc3)ncn2C2CCNCC2)n1`, the inhibition in assay [1] was 2.45% and 5.63%; in assay [2], -0.66% and 2.64%; in assay [3] it was 7.61% and 4.5%; in assay [4] it was 0.4% and 1.82%; in assay [5], 8.1% and 1.64%; in assay [8], -4.78%. The inhibition in assay [9] is 0.6% and 1.9%; in assay [10] it was -1.7% and 0.12%; in assay [11], 1.29% and 5.05%; in assay [12] it was -1.41% and 0.32%; in assay [13] it was -1.34% and 0.18%.

On to `O=C(O[C@H]1CN[C@H](C#Cc2cc3ncnc(Nc4ccc5c(cnn5Cc5ccccc5)c4)c3s2)C1)N1CCOCC1`, for which the inhibition in assay [1] is 3.77%; in assay [2] it was -3.77%; in assay [3], -1.24%; in assay [4], -1.27%; in assay [5], -0.32%; in assay [6], 0.01%. For the same compound, the inhibition in assay [7] is 0.13%; in assay [8], 0.84%; in assay [9] it was -0.13%; in assay [10] it was -0.77%; in assay [11], 1.75%; in [12], -1.9%. Also, the inhibition in assay [13] was -0.82%; in [14], 0.21%; in assay [15], 0.45%; in assay [16], 1.51%; in assay [17], 4.76%; in assay [18], -1.3%. Further, the inhibition in assay [19] is -2.91%; in [20] it was -1.24%.

With `O=C(O[C@H]1CN[C@H](C#Cc2cc3ncnc(Nc4ccc5c(ccn5Cc5cc(F)ccc5F)c4)c3s2)C1)N1CCOCC1`, the inhibition in assay [1] is 5.52%; in assay [2], 0.14%; in [3], -1.46%; in assay [4], 0.47%; in assay [5], 2.6%; in assay [6], 5.66%. For the same compound, the inhibition was 5.74% in assay [7]; 3.73% in assay [8]; 5.12% in [9]; 4.98% in assay [10]; 2.72% in assay [11]; -1.71% in assay [12]. In addition, the inhibition in assay [13] is -2.33%; in assay [14] it was 5.28%; in assay [15] it was 8.23%; in assay [16], 3.16%; in [17] it was 5.47%; in [18] it was 2.39%. Also, the inhibition in assay [19] stood at 5.7%; in assay [20] it was 3.21%.

As for `CC1=C(C(=O)Nc2ccc3[nH]ncc3c2)C(c2ccc(F)cc2)N=C(c2ccc(C(F)(F)F)nc2)N1` (stereo unspecified), the inhibition was 4.71% in assay [1]; 0.16% in [2]; 2.28% in assay [3]; 0.68% in assay [4]; 1.53% in assay [5]; 1.61% in assay [6]. The inhibition was 4.98% in assay [7]; -1.73% in [8]; 3.17% in [9]; 1.81% in assay [10]; -0.07% in assay [11]; 0.36% in assay [12]. In addition, the inhibition in assay [13] came to 0.93%; in [14], 6.91%; in [15] it was 7.75%; in assay [16], 0.24%; in assay [17], 2.12%; in [18], 2.38%. Moreover, the inhibition in [19] turned out to be 2.31%; in assay [20], 0.91%.

For the compound `Cc1cc(O)cc(C)c1/C=C/c1cncc(C(=O)OC(C)(C)C)c1`, the inhibition came to 7.76% in assay [1]; 2.63% in assay [2]; 7.33% in [3]; 1.55% in assay [4]; 2.43% in assay [5]; 1.52% in assay [6]. For the same compound, the inhibition in assay [7] is 1.71%; in [8] it was 2.41%; in assay [9], 4.61%; in [10] it was 1.22%; in assay [11], 5.66%; in assay [12] it was -1.96%. Besides, the inhibition in assay [13] was -3.77%; in assay [14], 5.49%; in [15] it was 6.26%; in [16] it was 1.86%; in assay [17] it was 5.95%; in assay [18], 2.17%. The inhibition in [19] turned out to be 1.43%; in assay [20], 2.88%.
